In PubChem BioAssay AID430 (Sanford-Burnham Center for Chemical Genomics, 2006):
Hit rate of the full screen: of about 63,000 compounds, about 1,100 (1.7%) were called active. The sample as a whole holds a higher share of actives than the screen did. Potency and affinity values are given separately. Unmarked numbers belong to inactive results. Rule as the data show it: active = cytotoxicity above about 50%; inactive = the rest.

test: HPDE-C7 pancreatic duct cell viability loss – fluorescence, HTS (AID 430); conditions: HPDE-C7 pancreatic duct cells viability, at 10 µM, stronger effect = higher value;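 also: cells exposed to compound for 48 hours before viability readout; 0% = vehicle and 100% = reference cytotoxic drug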

| SMILES | cytotoxicity |
| --- | --- |
| CCCS(=O)(=O)N1CCC(C(=O)NCCN2CCCC2)CC1 | 2.1% |
| CCCc1cc(C(=O)NC2CCCC2)no1 | -4.5% |
| CCSC1=C(C#N)C(c2cccs2)C(C(=O)OC)=C(C)N1 (centres undefined) | 13.4% |
| Nc1nc(-c2ccc(Cl)cc2)nn1C(=O)c1cccnc1 | 9.3% |
| O=C(Nc1ccc(F)cc1)N1CCN(C/C=C/c2ccccc2)CC1 | 11.6% |
| O=C(CSc1nnc(-c2cccs2)o1)N1CCCc2ccccc21 | -17.8% |
| Cc1nn(-c2ccccc2)c(N2CCCC2)c1/C=N/n1cnc2scc(-c3ccccc3)c2c1=O | 24.5% |
| O=C1CC(N2CCOCC2)C(=O)N1c1ccc2c(c1)OCO2 (centres undefined) | -4.6% |
| O=C(c1ccc(Cn2cc(Cl)cn2)cc1)N1CCN(c2ccccc2)CC1 | 12.3% |
| CC(=O)NC(c1ccco1)c1ccc2cccnc2c1O (centres undefined) | 31.1% |
| COc1ccc(C(C)=O)cc1COC(=O)c1ccc(S(=O)(=O)N2CCOCC2)cc1 | 21% |
| CCOc1nc(-c2ccccc2)ccc1-c1noc(-c2cccnc2)n1 | -30.6% |
| COCCCNC(=O)CCCn1c(=O)[nH]c2ccccc2c1=O | -15.8% |
| O=C(Cc1ccc(Cl)cc1)NCCN1CCCC1 | 1.5% |
| Cc1cc(C)cc(OCc2nnc(SCC(=O)c3ccc(Br)cc3)o2)c1 | -22.5% |
| Cc1nc2sc(C(c3ccccc3)N3CCN(CCO)CC3)c(O)n2n1 (centres undefined) | -1.3% |
| CCCNC(=O)c1ccccc1NS(=O)(=O)c1ccc2c(c1)OCCO2 | 14.8% |
| O=C(c1cccn2c(=O)c3ccc(Cl)cc3nc12)N1CCN(Cc2ccc3c(c2)OCO3)CC1 | -0.1% |
| CCCCOc1ccc(C(=O)Nc2ccncc2)cc1 | 7.8% |
| COc1cccc(N2CCN(C(=O)c3[nH]c(C)c(C(C)=O)c3C)CC2)c1 | 53.6% (active) |
| Nc1nc(-c2ccccc2Br)cs1 | 11.7% |
| CSc1nc(NCc2ccco2)c2c3c(sc2n1)CN(C)CC3 | -21.3% |
| O=C(O)c1ccc2c3c(ncnc13)-c1ccccc1C2=O | 75.6% (active) |
| CSc1ncc(Cl)c(C(=O)Nc2ccc(S(=O)(=O)N3CCOCC3)cc2)n1 | 7.9% |

| SMILES | cytotoxicity |
| --- | --- |
| CCOC(=O)C1=C(C)NC(C)=C(C(=O)OCC)C1c1ccc(OC)cc1 | 11.1% |
| O=C(Nc1cc(C(=O)N2CCOCC2)cc(C(=O)N2CCOCC2)c1)c1cc(F)c(F)cc1Cl | -14.6% |
| CCOC(=O)c1[nH]c2ccccc2c1NC(=O)CN1CCCCC1 | -4.1% |
| O=S(=O)(NCc1cccs1)c1cccc2cccnc12 | -9.6% |
| COc1ccccc1-c1cc(C(=O)NCc2ccc(Cl)cc2)no1 | -15.3% |
| Cc1ccc(C2C3CN(C(C)C)CC=C3C(C#N)=C(N)C2(C#N)C#N)cc1 (centres undefined) | -0.7% |
| C=CCOc1nc2c(c(=O)n(C)c(=O)n2C)n1Cc1ccc(Cl)cc1Cl | -22.3% |
| CCCCC(CC)C(=O)Nc1ccccc1C(=O)NC(C)C (centres undefined) | 6.3% |
| CCOC(=O)C1=C(C)NC(=O)NC1/C(C)=C/c1ccccc1 (centres undefined) | -16% |
| CCN(CC)CCn1c(OC)cc(=O)[nH]c1=O | -2.5% |
| CC(C)n1nc(C(=O)Nc2nc3ccc(S(C)(=O)=O)cc3s2)c2ccccc2c1=O | 54.4% (active) |
| CCCCCc1c(C)nc(Nc2nc(C)c3cc(OC)ccc3n2)[nH]c1=O | -0.5% |
| O=C(CCCSc1nc2ccccc2s1)NCc1ccco1 | -2.9% |
| CC(C)COC(=O)C(C#N)c1nc2ccccc2nc1N1CCN(Cc2ccccc2)CC1 (centres undefined) | -14% |
| COC(=O)c1ccc(Oc2cc(C)nc(NCc3ccccc3)n2)cc1 | -4.2% |
| Cc1ccc(NC(=O)Cn2c(C)cc(C)c(C#N)c2=O)c(Cl)c1 | -6.5% |
| COC(=O)c1ccc2c(c1)N(Cc1nc(-c3ccc(Cl)cc3)oc1C)C(=O)C1CCCN21 (centres undefined) | -1.4% |
| C=C(C)COc1ccc(-c2nc(N)ncc2Oc2ccccc2OCC)c(O)c1 | 7.3% |
| CN1CC2=Cc3ccccc3OC23Oc2ccccc2C=C3C1 | 58.3% (active) |
| COc1cccc(Cn2c(-c3nonc3N)nc3ccccc32)c1 | 53.8% (active) |
| CC(C)(C)c1ccc(-c2nc(C#N)c(NCc3ccncc3)o2)cc1 | 54.6% (active) |
| C=CCn1c(SCC(=O)NCCOC)nc2scc(-c3ccco3)c2c1=O | -6.7% |
| COc1ccccc1C1NC(=O)CS1 (centres undefined) | -18.6% |
| O=C1CC(c2ccco2)CC(O)=C1C=Nc1cc(Cl)ccc1O (centres undefined) | 55.5% (active) |

| SMILES | cytotoxicity |
| --- | --- |
| CCOC(=O)Cc1nnc2c(Nc3ccccc3F)nc3nonc3n12 | 61.6% (active) |
| Cn1c(N2CCN(c3ccccn3)CC2)nc2c1c(=O)n(Cc1ccccc1Cl)c(=O)n2C | -12.8% |
| Cc1nn(-c2ccccc2C(=O)O)c(=O)c2ccccc12 | 0.5% |
| COc1cccc(OCCn2c(C)c(/C=N/n3cnnc3)c3ccccc32)c1 | 75.8% (active) |
| Nc1nonc1C(=O)NCCN=Cc1cc(Cc2ccccc2)cc(Br)c1O | 87.2% (active) |
| COc1ccc(CNCC(=O)Nc2cc(C)nn2-c2nc(C)cc(C)n2)cc1OC | 52.9% (active) |
| CCCc1nc2ccccc2c(C(=O)OC2CCOC2=O)c1CC (centres undefined) | -7.5% |
| O=C(Nc1nnc(-c2ccccc2Cl)o1)c1ccco1 | 6.6% |
| CC(C)Sc1nc(SCC(=O)NCc2ccco2)c2c3c(sc2n1)COC(C)(C)C3 | 24.2% |
| Cc1cc(=O)oc2c(N)c(O)ccc12 | 3.2% |
| CCn1c(N2CCC(Cc3ccccc3)CC2)nc2c1c(=O)[nH]c(=O)n2C | -25.9% |
| CCC(=O)OCCn1c(=O)c2cc3c(=O)n(CCOC(=O)CC)c(=O)c3cc2c1=O | 1.2% |
| CCCCCNC(=O)c1ccc2c(=O)n(CC3CCCO3)c(=O)[nH]c2c1 (centres undefined) | -2.3% |
| O=c1oc(-c2cccs2)nc2sc3c(c12)CCC3 | 28.2% |
| Cn1c(Cn2c(=O)sc3ccccc32)nnc1SCC(=O)Nc1ccc(F)cc1 | -7.1% |
| Cc1ccccc1-c1nn2c(-c3ccccc3)nnc2s1 | -0.8% |
| CCCCN(C(=O)NC(=O)Nc1c(C)cc(C)cc1C)S(C)(=O)=O | 4.6% |
| O=C(Nc1nnc(-c2cccs2)o1)c1cccc(F)c1 | 41.3% |
| Cc1ccc(N2CCN(c3ccc(C)cc3)C2c2ccncc2)cc1 | -18.2% |
| c1nc(N2CCN(Cc3ccc4c(c3)OCO4)CC2)c2[nH]cnc2n1 | -4% |
| COc1ccc(NC(=O)C2CCN(S(=O)(=O)c3cccc4cccnc34)CC2)cc1 | -6.3% |
| Clc1ccc(C2=Nn3c(nnc3-c3n[nH]c4c3CCC4)SC2)cc1 | 46.1% |
| CC1CCCCC1NC(=O)CSc1nnc(COc2ccccc2Cl)o1 (centres undefined) | -6.2% |
| CC[C@]1(O)CC2CN(CCc3c([nH]c4ccccc34)[C@@](C(=O)OC)(c3cc4c(cc3OC)N(C=O)[C@H]3[C@@](O)(C(=O)OC)[C@H](OC(C)=O)[C@]5(CC)C=CCN6CC[C@]43[C@@H]65)C2)C1 (some centres undefined) | 66.3% (active) |

| SMILES | cytotoxicity |
| --- | --- |
| OC(CN1CCN(c2cccc(C(F)(F)F)c2)CC1)c1c[nH]c2ccccc12 (centres undefined) | 26.7% |
| CCOC(=O)c1[nH]c(C)c(C(=O)NCc2ccccn2)c1C | -28.2% |
| Fc1ccc(-c2cc3nc(-c4ccccc4)cc(N4CCN(CCN5CCOCC5)CC4)n3n2)cc1 | 53% (active) |
| CC1CCN(C(=O)CSc2nc(N)c3c4c(sc3n2)CN(C)CC4)CC1 | 5.8% |
| Cc1ccc(S(=O)(=O)C2(S(=O)(=O)c3ccc(C)cc3)CCCC2)cc1 | 54.6% (active) |
| Cc1cc2cc(C(c3nnnn3Cc3ccco3)N3CCc4ccccc4C3)c(=O)[nH]c2cc1C (centres undefined) | -4.7% |
| O=C1NC(c2ccc3c(c2)OCO3)Nc2ccccc21 (centres undefined) | 10.6% |
| Cc1ccc(N2CCN(C(=O)c3ccccc3)CC2)c(C)c1 | -29.9% |
| COc1ccc(CNc2nc3nc(C)cc(C)n3n2)cc1OC | 2.5% |
| COc1ccc(Cn2c(C)nc3oc4cc(OC)ccc4c(=O)c3c2=O)cc1 | -21% |
| O=C(O)COc1ccc(C(=O)Cc2ccc3c(c2)OCCCO3)c(O)c1 | -8.7% |
| COc1ccc(-c2nc(N)ncc2-c2csc(C)n2)c(O)c1 | -25% |
| CCN(CC)c1ccc2c(c1)C(=O)N(C)C2=O | 11.6% |
| CC1CCCCN1S(=O)(=O)c1ccc(NC(=O)c2cccc(-n3cnnn3)c2)cc1 (centres undefined) | 30% |
| C/C=C(/C(=C/C)c1ccc(O)cc1)c1ccc(O)cc1 | 106% (active) |
| CCn1c(NC2CCCCC2)nc2ccccc21 | 7.5% |
| COc1ccccc1NC(=O)Nn1cnnc1 | -17.6% |
| C/C(NCCN1CCOCC1)=C(\C#N)C(N)=O | -5.5% |
| CCOCC(=O)Nc1ccc(S(=O)(=O)NCCc2ccccc2)cc1 | 4.2% |
| COc1ccc(-n2c(N)c(C(=O)NCc3ccco3)c3nc4ccccc4nc32)c(OC)c1 | 14.2% |
| Cc1csc(SCc2nnc(-c3ccccc3Br)o2)n1 | -11.9% |
| Cc1nc2c(c(=O)n1CCC1=CCCCC1)c1nc3ccccc3nc1n2/N=C/c1ccco1 | 63.7% (active) |
